# Laboratory results as given in PubChem BioAssay (Tox21).
# “And” between values parts separate entries of the source, which are not always exact repeats. Equal values may be shown once. Records with an inconclusive call do not appear. A call without a number means that no potency is given here. More than one record can exist for a structure, and the calls need not agree. The source made the active and inactive calls. Unless noted, calls follow the shape of the dose curve; as a rule, active = well fitted curve in the direction sought with a large enough effect in the repeat runs; inconclusive = weak or mixed curves; inactive = no such curve, though single readings can be large; an effect the other way counts as inactive or inconclusive.
# Legend:
# [1] = target: Luciferin 4-monooxygenase (Photinus pyralis) (UniProt P08659); test: qHTS assay to identify small molecule inhibitors of firefly luciferase (AID 1224835); also: nearly all actives have a fitted effect of over 25% in size; also: potency is read from the fitted curve at half-maximal effect
# Outline: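 Biochemical qHTS: compounds run as interplate titrations against purified firefly enzyme, with D-luciferin and ATP each at its KM concentration. Light output recorded by CCD imaging.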
# [2] = qHTS assay to identify small molecule antagonists of the constitutive androstane receptor (CAR) signaling pathway - cell viability counter screen (AID 1224837); also: nearly all actives have a fitted effect of over 45% in size; also: potency is read from the fitted curve at half-maximal effect
# Outline: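 Counter screen run in HepG2-CYP2B6-hCAR cells: 4 hr settle, compound titration (15 concentrations) with 50 nM CITCO, 23 hr at 37 C/5% CO2, CellTiter-Fluor fluorescence.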
# [3] = target: Nuclear receptor subfamily 1 group I member 3 (Homo sapiens) (UniProt Q14994); test: qHTS assay to identify small molecule agonists of the constitutive androstane receptor (CAR) signaling pathway (AID 1224839); also: nearly all actives have a fitted effect of over 15% in size; also: potency is read from the fitted curve at half-maximal effect;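 as to activation: HepG2 cells stably carrying human CAR and a CYP2B6 luciferase reporter; series mostly up to about 92 µM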
# Outline: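 Readout: firefly luciferase luminescence via ONE-Glo. System: HepG2 double-stable for hCAR and CYP2B6-2.2kb. Conditions: 15-point compound titration, PK11195 at 0.75 uM final, 24 h incubation.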
# [4] = qHTS assay to identify small molecule antagonists of the estrogen related receptor signaling pathway with the pleiotropic PPARgamma coactivator (PGC) from Tox21 10K library - cell viability counter screen (AID 1224840; active = well fitted cell-killing curve with a large enough effect in the repeat runs, not every such curve was filed as active; also: nearly all actives have a fitted effect of over 40% in size; also: potency is read from the fitted curve at half-maximal effect)
# Outline: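 Following seeding of 2,000 PGC/ERR cells/well and 6 hours' incubation, test compounds were delivered in DMSO. The plates then sat 17.5 hours at 37 C before a fluorogenic live-cell protease reagent (CellTiter-Fluor) was read after 30 min.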
# [5] = qHTS assay to identify small molecule antagonists of the estrogen related receptor signaling pathway with the pleiotropic PPARgamma coactivator (PGC) from Tox21 10K library (AID 1224841; call rule not given here; also: actives are mostly falling curves and most rising ones were filed inactive; nearly all actives have a fitted effect of over 50% in size; also: potency is read from the fitted curve at half-maximal effect)
# Outline: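 qHTS antagonist format: PGC/ERR cells, 2k/well, compound in DMSO by pin transfer after 6 h attachment, 18 h treatment at 37 C, One-Glo luminescence read at 30 min.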
# [6] = target: Thyrotropin receptor (Homo sapiens) (UniProt P16473); test: qHTS assay to identify small molecule agonists of the thyroid stimulating hormone receptor (TSHR) signaling pathway (AID 1224843; calls by dose curve; also: nearly all actives have a fitted effect of over 45% in size; also: potency is read from the fitted curve at half-maximal effect)
# Outline: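 Steps: seed 800 TSHR-HEK293 cells per well; add test compound and hold 30 min at ambient temperature; dispense cAMP-d2 then anti-cAMP cryptate; incubate 1 h at ambient; measure fluorescence intensity.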
# [7] = qHTS assay to identify small molecule agonists of the constitutive androstane receptor (CAR) signaling pathway - cell viability counter screen (AID 1224836); also: series mostly up to about 92 µM; nearly all actives have a fitted effect of over 45% in size
# Outline: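 Double-stable HepG2 hepatoma cells (hCAR plus CYP2B6-2.2kb) are treated for 23 h at 37 C with test compounds in 15-point concentration series. PK11195 at 0.75 uM final is co-added. Cell viability is quantified by CellTiter-Fluor.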
# [8] = target: Nuclear receptor subfamily 1 group I member 3 (Homo sapiens) (UniProt Q14994); test: qHTS assay to identify small molecule antagonists of the constitutive androstane receptor (CAR) signaling pathway (AID 1224838);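 also: HepG2 cells stably expressing hCAR with CYP2B6 luciferase reporter stimulated by CITCO; nearly all actives have a fitted effect of over 40% in size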
# Outline: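 Cell line: HepG2 double-stable for hCAR and CYP2B6-2.2kb reporter. Agonist: CITCO, 50 nM final. Compounds: 15 concentrations, 24 h, 37 C. Detection: ONE-Glo luminescence.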
# Luciferin 4-monooxygenase (Photinus pyralis), sequence (P08659 whole entry, looked up): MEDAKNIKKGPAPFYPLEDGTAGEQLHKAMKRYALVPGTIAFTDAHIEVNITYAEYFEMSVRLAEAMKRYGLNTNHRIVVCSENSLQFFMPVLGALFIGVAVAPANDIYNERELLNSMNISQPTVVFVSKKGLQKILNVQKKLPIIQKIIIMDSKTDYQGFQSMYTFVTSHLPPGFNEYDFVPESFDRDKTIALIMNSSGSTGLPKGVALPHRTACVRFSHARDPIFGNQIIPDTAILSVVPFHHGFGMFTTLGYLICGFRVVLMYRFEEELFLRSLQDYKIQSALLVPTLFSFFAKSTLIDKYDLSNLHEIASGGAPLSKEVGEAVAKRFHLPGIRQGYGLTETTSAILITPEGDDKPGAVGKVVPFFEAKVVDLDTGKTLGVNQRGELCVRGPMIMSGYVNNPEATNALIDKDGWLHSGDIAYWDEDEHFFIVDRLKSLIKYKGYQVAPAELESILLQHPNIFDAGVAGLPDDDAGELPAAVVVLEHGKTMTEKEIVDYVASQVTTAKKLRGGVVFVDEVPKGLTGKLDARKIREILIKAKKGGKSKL
# Nuclear receptor subfamily 1 group I member 3 (Homo sapiens), sequence (Q14994 whole entry, looked up): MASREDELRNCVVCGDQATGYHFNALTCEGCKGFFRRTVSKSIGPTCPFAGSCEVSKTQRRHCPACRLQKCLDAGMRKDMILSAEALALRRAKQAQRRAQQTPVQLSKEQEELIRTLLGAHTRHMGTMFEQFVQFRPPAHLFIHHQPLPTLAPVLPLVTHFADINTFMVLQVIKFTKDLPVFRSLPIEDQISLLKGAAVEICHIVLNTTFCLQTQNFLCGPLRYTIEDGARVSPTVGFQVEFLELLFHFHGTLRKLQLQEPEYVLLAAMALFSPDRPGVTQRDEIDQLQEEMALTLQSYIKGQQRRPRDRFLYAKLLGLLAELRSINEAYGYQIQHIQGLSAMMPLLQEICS
# Thyrotropin receptor (Homo sapiens), sequence (P16473 whole entry, looked up): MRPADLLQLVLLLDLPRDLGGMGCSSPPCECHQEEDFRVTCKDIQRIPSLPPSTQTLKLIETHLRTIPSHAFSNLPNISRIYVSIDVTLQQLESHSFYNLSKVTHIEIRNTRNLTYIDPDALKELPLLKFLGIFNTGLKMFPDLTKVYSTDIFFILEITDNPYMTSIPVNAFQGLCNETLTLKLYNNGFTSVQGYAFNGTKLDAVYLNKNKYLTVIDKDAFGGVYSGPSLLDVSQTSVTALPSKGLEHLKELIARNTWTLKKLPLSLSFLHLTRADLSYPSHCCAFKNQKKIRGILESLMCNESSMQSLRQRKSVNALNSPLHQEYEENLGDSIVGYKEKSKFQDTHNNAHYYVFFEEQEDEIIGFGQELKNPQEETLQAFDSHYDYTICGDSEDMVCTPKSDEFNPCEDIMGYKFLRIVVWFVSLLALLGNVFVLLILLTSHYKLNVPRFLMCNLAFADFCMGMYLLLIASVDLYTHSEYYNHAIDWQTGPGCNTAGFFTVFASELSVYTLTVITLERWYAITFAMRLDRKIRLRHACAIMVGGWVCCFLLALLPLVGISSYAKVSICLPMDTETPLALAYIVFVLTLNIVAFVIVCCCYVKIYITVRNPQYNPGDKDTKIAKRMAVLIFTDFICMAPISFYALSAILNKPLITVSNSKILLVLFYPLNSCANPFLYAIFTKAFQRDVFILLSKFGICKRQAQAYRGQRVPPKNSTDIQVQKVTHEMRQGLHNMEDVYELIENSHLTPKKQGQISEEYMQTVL
smiles,measurement,setting,value
CCc1nc(N)nc(N)c1-c1ccc(Cl)cc1,Potency,[1],inactive
same,Potency,[2],inactive
same,Potency,[3],inactive
CS(=O)(=O)OCCCCOS(C)(=O)=O,Potency,[1],inactive
same,Potency,[2],inactive
same,Potency,[4],inactive
same,Potency,[5],30.7 µM (active) and inactive
same,Potency,[6],inactive
CCCCC(CC)C(=O)O (stereo not drawn),Potency,[1],inactive
same,Potency,[7],inactive
same,Potency,[2],inactive
same,Potency,[6],inactive
C[C@](N)(Cc1ccc(O)c(O)c1)C(=O)O,Potency,[2],inactive
same,Potency,[3],inactive
same,Potency,[4],inactive
CC/C(=C(\c1ccccc1)c1ccc(OCCN(C)C)cc1)c1ccccc1,Potency,[6],inactive
O=C1NS(=O)(=O)c2ccccc21,Potency,[2],inactive
same,Potency,[6],inactive
CN(N=O)C(=O)N[C@@H]1[C@@H](O)[C@H](O)[C@@H](CO)O[C@@H]1O,Potency,[1],inactive
same,Potency,[2],inactive
same,Potency,[3],inactive
same,Potency,[4],inactive
same,Potency,[6],inactive
CN(C)C(=S)SC(=S)N(C)C,Potency,[1],25.8 µM (active) and 11.2 µM (active) and 12.3 µM (active)
same,Potency,[2],1.57 µM (active) and 1.72 µM (active) and 2.37 µM (active)
same,Potency,[3],inactive
same,Potency,[5],1.25 µM (active) and 1.22 µM (active) and 2.37 µM (active)
same,Potency,[6],inactive
NC1CCCCC1,Potency,[1],inactive
same,Potency,[2],inactive
same,Potency,[8],inactive
same,Potency,[3],inactive
same,Potency,[6],194 nM (active) and inactive
CCOC(N)=O,Potency,[1],inactive
same,Potency,[7],inactive
same,Potency,[2],inactive
same,Potency,[6],inactive
Nc1ccc([N+](=O)[O-])cc1O,Potency,[8],inactive
same,Potency,[4],30.6 µM (active)
Cc1cn([C@H]2C=C[C@@H](CO)O2)c(=O)[nH]c1=O,Potency,[1],inactive
same,Potency,[2],inactive
same,Potency,[8],inactive
same,Potency,[3],inactive
same,Potency,[4],inactive
same,Potency,[6],inactive
O=C1O[C@H]([C@@H](O)CO)C(O)=C1O,Potency,[1],inactive
same,Potency,[2],inactive
same,Potency,[3],inactive
same,Potency,[6],inactive
CCCCCCCC(=O)OCC(COC(=O)CCCCCCC)OC(=O)CCCCCCC,Potency,[1],inactive
same,Potency,[7],inactive
same,Potency,[2],inactive
same,Potency,[6],inactive
F[B-](F)(F)F,Potency,[1],inactive
same,Potency,[2],inactive
same,Potency,[6],inactive
CN(C)CCOC(c1ccccc1)c1ccccc1,Potency,[1],inactive
same,Potency,[2],inactive
same,Potency,[4],inactive
same,Potency,[6],inactive
CCCC[P+](CCCC)(CCCC)CCCC,Potency,[2],inactive
same,Potency,[3],inactive
same,Potency,[4],inactive
same,Potency,[6],inactive
Nc1ccc2c(c1)CN1C(=O)c3ccccc3C1=N2,Potency,[1],213 nM (active)
same,Potency,[3],0.184 µM (active)
same,activation,[6],-0.704% [at 19 µM] (inactive)
CCN(Cc1c(F)cccc1Cl)c1c([N+](=O)[O-])cc(C(F)(F)F)cc1[N+](=O)[O-],Potency,[1],inactive
same,Potency,[2],inactive
same,Potency,[3],7.7 µM (active)
same,Potency,[4],inactive
Nc1ccc(S(N)(=O)=O)cc1,Potency,[7],inactive
same,Potency,[2],inactive
same,Potency,[3],inactive
same,Potency,[6],inactive
CCCCCCCCCCCC[N+](C)(C)Cc1ccccc1,Potency,[1],inactive
same,Potency,[2],47.6 µM (active) and 23.7 µM (active)
same,Potency,[3],inactive
same,Potency,[6],30 µM (active) and 37.4 µM (active)
CC(=O)Nc1c(I)c(NC(C)=O)c(I)c(C(=O)O)c1I,Potency,[7],inactive
same,Potency,[2],inactive
same,Potency,[4],inactive
same,Potency,[6],inactive
